# High-throughput results as filed in PubChem.
# TrxR1 inh = qHTS Assay for Inhibitors of Mammalian Selenoprotein Thioredoxin Reductase 1 (TrxR1): qHTS | recombinant rTrxR1, NADPH fluorescence consumption, selenite substrate | Potency, µM (doses to about 114 µM), for the others: at the top dose activity change, negative = inhibition, actives largely listed as inhibitors | 390,000 compounds, 1% hits | AID 588453, 2011; note: nearly all actives have a fitted effect of over 65% in size
#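 Rat TrxR1 (90 nM in the dispensed reagent) was pre-reduced with 400 uM NADPH for 5 min at room temperature, then incubated with compound for 15 min. After 400 uM selenite was added, NADPH fluorescence (Ex 340/Em 450 nm) was followed for 8 min.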
# IDH1 R132H inh = qHTS for Inhibitors of mutant isocitrate dehydrogenase 1 (IDH1): qHTS. IDH1-R132H enzyme, NADPH consumption, diaphorase/resazurin fluorescence. Potency, µM (titrated, usually from 76.6 µM), for inactives: at the top dose activity change, negative = inhibition, hits mostly inhibitors. 390,000 compounds, 0.093% hits. AID 602179, 2012; note: nearly all actives have a fitted effect of over 65% in size
#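 IDH1-R132H (0.5 ug/mL dispensed) in pH 7.5 Tris buffer was preincubated 30 min with compound, then given a substrate mix of 0.016 mM NADPH and 2 mM alpha-KG for 80 min at room temperature; remaining NADPH was read by diaphorase/resazurin fluorescence.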
# TrxR1 substrate = qHTS Assay for Substrates of Mammalian Selenoprotein Thioredoxin Reductase 1 (TrxR1): qHTS. Thioredoxin reductase 1, cytoplasmic (Rattus norvegicus), O89049. purified TrxR1 substrate turnover, NADPH consumption readout. Potency, µM (doses to about 114 µM), without a hit: top-dose activity change, negative = substrate turnover. 390,000 compounds, 0.01% hits. AID 588456, 2011; note: nearly all actives have a fitted effect of over 50% in size
#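 Rat TrxR1, dispensed at 90 nM, was prereduced with 400 uM NADPH (final) for 5 min at ~22 deg C, then incubated with compound 15 min before 400 uM selenite. A first-read NADPH fluorescence drop versus no-compound background flagged substrates.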
# GLS inh = qHTS for Inhibitors of Glutaminase (GLS); Glutaminase kidney isoform, mitochondrial (Homo sapiens), O94925; GLS enzymatic activity, qHTS titration; Potency, µM (series often up to 45.5 µM), for the others: at the top dose activity change, negative = inhibition, actives largely listed as inhibitors; 410,000 compounds, 0.21% hits; AID 624170, 2012
# Target sequence (O94925 whole entry, looked up, canonical isoform): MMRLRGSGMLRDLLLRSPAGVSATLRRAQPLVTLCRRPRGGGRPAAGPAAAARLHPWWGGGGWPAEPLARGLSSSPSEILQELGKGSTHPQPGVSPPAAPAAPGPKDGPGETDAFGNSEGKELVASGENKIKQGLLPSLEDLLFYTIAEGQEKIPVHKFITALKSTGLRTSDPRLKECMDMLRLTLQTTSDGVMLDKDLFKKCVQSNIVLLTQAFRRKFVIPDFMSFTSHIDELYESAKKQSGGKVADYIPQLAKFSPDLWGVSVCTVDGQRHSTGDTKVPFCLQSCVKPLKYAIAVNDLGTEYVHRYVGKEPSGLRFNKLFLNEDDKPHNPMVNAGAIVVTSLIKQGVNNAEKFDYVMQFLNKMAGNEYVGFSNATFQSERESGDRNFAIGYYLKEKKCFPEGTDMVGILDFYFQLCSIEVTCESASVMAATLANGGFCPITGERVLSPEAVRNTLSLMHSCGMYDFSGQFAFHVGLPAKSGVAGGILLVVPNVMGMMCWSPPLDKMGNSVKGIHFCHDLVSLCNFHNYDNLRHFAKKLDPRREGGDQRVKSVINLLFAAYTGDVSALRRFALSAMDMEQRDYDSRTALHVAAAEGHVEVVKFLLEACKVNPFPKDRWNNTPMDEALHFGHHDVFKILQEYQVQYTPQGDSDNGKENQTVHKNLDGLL
#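 Glutamate formation by hKGA was monitored fluorometrically using coupled glutamate oxidase, HRP and Amplex Red. Substrate was added as 1 mM L-glutamine solution; incubation was 30 min at RT after an initial read.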
# An asterisk follows results filed as active; ? = inconclusive; . = no result given; ! = a repeat was not active; [ ] = remark or other dose. Shown are actives, neighbours in structure and some others; about 1.2% of the full set was active somewhere. Calls come from the whole dose curve; as a rule, active = well fitted curve in the direction sought with a large enough effect; inconclusive = small, poorly fitted or top-dose-only effect, or another doubt; inactive = no such curve, though single readings can be large; an effect the other way counts as inactive or inconclusive. % is set by controls: 0 for no effect and ±100 for the full control effect; potency is the fitted concentration of half-maximal effect.
SMILES,TrxR1 inh,IDH1 R132H inh,TrxR1 substrate,GLS inh
O=C(/C=C/c1ccco1)N(Cc1ccccc1F)C1CCS(=O)(=O)C1 (stereo not drawn),28.2µM*,0.7%,-2.5%,-18.1%
COc1ccccc1N1CCN(C(=O)Cc2c(C(=O)O)c(C)cn2C)CC1,-4.3%[57.1 µM],-7.6%,-6.4%[57.1 µM],7.7%
COc1ccc(C)cc1Nc1nc2c(S(=O)(=O)c3cc(C)ccc3C)nnn2c2ccsc12,32.9%,-17.5%,16.5%,-10.0%
COc1cc(/C=C2\C(=O)ON=C2c2ccccc2)cc(OC)c1OC,17.8µM*,1.3%,5.2%,-7.0%
O=C1C=C(c2c(O)ccc3ccccc23)c2ccccc2C1=O,?,24.2%,79.4µM*,?
O=C(NCCO)C(=O)Nc1cc2c3c(c1)CC(=O)N3CCC2,-0.7%,-9.1%,-7.8%,-1.3%
O=S(=O)(c1ccc(NC(=S)N2CCN(c3ccc(O)cc3)CC2)cc1)N1CCOCC1,-9.2%[57.1 µM],-7.5%,-10.5%,7.08µM*
CC(C)[C@H](NC(=O)OC(C)(C)C)c1nnc(S(=O)(=O)Cc2c(F)cccc2Cl)o1,0.708µM*,16.9%,10.0%,11.1%
CCOC(=O)c1c(NC(=O)CSc2cn(CCNC(=O)c3ccc(OC)cc3)c3ccccc23)sc2c1CCCC2,0.4%,-16.7%,-1.3%,2.1%
N#C/C(=C\c1cccc(O)c1)C(=O)N1CCCCC1,?,14.1%,1.3%,-0.1%
Cc1ccc(C2C(C#N)=C(N)SC(N)=C2C#N)c(C)c1,2.82µM*,-1.0%,-4.3%,2.9%
O=C(CCc1nnc2n(Cc3ccc(Cl)cc3)c(=O)c3ccccc3n12)N1CCN(c2ccccn2)CC1,28.8%,-7.4%,4.0%,11.2µM*
C=C1CN(Cc2ccccc2)S(=O)(=O)c2ccccc21,28.2µM*!,5.9%,-1.1%,-22.3%
O=c1[nH]c2c(s1)C(c1ccco1)C1C3CCC(C3)C1S2 (stereo not drawn),44.7µM*,-2.7%,-9.7%,5.2%
CCOc1ccc(-n2cc(-c3ccccc3)c3c(NC4CCCCC4)ncnc32)cc1,-12.7%[57.1 µM],4.5%,-6.7%[57.1 µM],4.7%
O=C1C=C(O)c2cccc(O)c2C1=O,-0.6%,2.8%,-3.6%,-3.1%
O=C1C2C3C=CC(CNS(=O)(=O)c4ccccc4[N+](=O)[O-])(O3)C2C(=O)N1c1ccccc1 (stereo not drawn),17.8µM*,-1.1%,14.6%[57.1 µM],5.1%
O=C(CSCc1cc(=O)c2cc(F)ccc2[nH]1)Nc1ccccc1Cl,14.4%[57.1 µM],14.4%,3.2%[57.1 µM],6.9%
CC(CCc1ccccc1)NC(=O)CN1CCN(c2ccc(O)cc2)CC1 (stereo not drawn),10.4%[57.1 µM],8.8%,-1.1%,10µM*
CCCN1C(=O)S/C(=C/c2ccc(N3CCOCC3)o2)C1=O,28.2µM*,-8.9%,-13.3%,-12.9%
CCc1ccc2occ(CC(=O)Nc3c(C(=O)Nc4ccc(Cl)cc4)oc4ccccc34)c2c1,20.3%,12.0%,13.4%,13.0%
CCc1cc(=O)oc2c(CN3CCN(C)CC3)c(O)ccc12,78.7%[57.1 µM],7.7%,535.6%[57.1 µM],71.4%
CCOC(=O)c1ccc(NC(=O)c2ccccc2[N+](=O)[O-])cc1,3.1%,0.4%,-2.3%,10.5%
CC(C)(CO)Cc1cc(C(C)(C)C)c(O)c(C(C)(C)C)c1,?,-16.5%,?,-0.7%
COc1ccc(Nc2cc(NCCCO)c([N+](=O)[O-])c3nonc23)cc1,4.0%,4.2%,-13.8%,12.1%
SMILES,TrxR1 inh,IDH1 R132H inh,TrxR1 substrate,GLS inh
COc1cc(C(=O)ON=C2C=C(C)C(=O)C(C)=C2)cc(OC)c1OC,-20.8%,5.3%,-3.9%,4.7%
CN(C)CCOC1=Cc2ccccc2Sc2ccc(Cl)cc21,.,.,.,2.2%
Cc1ccc(NC(=O)c2cccc(NC(=O)/C=C/c3ccco3)c2)cc1C,20µM*,1.3%,-5.8%,9.3%
O=C1OC(NC(=O)c2ccccc2)C(n2cc(CO)nn2)=C1Cl (stereo not drawn),10µM*,1.1%,9.4%[57.1 µM],75.4%
COc1cc(/C=c2\s/c(=C(/C#N)C(=O)N3CCCC3)n(-c3ccccc3)c2=O)ccc1O,-3.3%,7.6%,-1.5%[57.1 µM],-9.8%
C/C=C/C=C\C(=O)Nc1cccc(C2=NOC3(C2)C[C@@H](C(N)=O)N(C(=O)c2cc([N+](=O)[O-])cc([N+](=O)[O-])c2C)C3)c1 (stereo partly drawn),15.8µM*,-2.6%,5.0%[57.1 µM],-12.8%
